# Out of some 5,500 compounds screened, about 2,000 (36%) were called active. About 18% were inconclusive and are not listed. The list shows a part of the results. Values without a mark were called inactive. Cut-off read from the data, not from the text of the source: active = normalized growth mostly below about 0.91 (no sharp cut-off); inconclusive = no clear call, values can overlap the other calls; inactive = mostly above about 0.92.
# Assay: chemical genetic growth profiling, strain panel (AID 1159580);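 note: tested at 20 µM; growth read once vehicle control cultures reached saturation at 30 °C; 1 = growth at the plate median or of vehicle wells; lower values mean less growth of the strain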
# Conditions: growth OD
compound,measurement,setting,value
CC1=CC2C(C(C)C)CCC(C)(O)C2CC1 (stereo not drawn),normalized growth,"S. cerevisiae deletion strains, locus YJL187C, strain SWE1 (second series), hits give low values",1.01
same,normalized growth,"S. cerevisiae deletion strains, locus YJL187C, strain SWE1, hits give low values",1
same,normalized growth,"S. cerevisiae deletion strains, locus YJR043C, strain POL32, hits give low values",0.973
same,normalized growth,"S. cerevisiae deletion strains, locus YJR066W, strain TOR1, hits give low values",0.914
same,normalized growth,"S. cerevisiae deletion strains, locus YKL009W, strain mrt4, hits give low values",0.994
same,normalized growth,"S. cerevisiae deletion strains, locus YKL068W, hits give low values",0.972
same,normalized growth,"S. cerevisiae deletion strains, locus YKL085W, strain MDH1 (second series), hits give low values",0.979
same,normalized growth,"S. cerevisiae deletion strains, locus YKL085W, strain MDH1, hits give low values",0.979
same,normalized growth,"S. cerevisiae deletion strains, locus YKL160W, strain elf1, hits give low values",0.968
same,normalized growth,"S. cerevisiae deletion strains, locus YKL190W, strain CNB1, hits give low values",0.994
same,normalized growth,"S. cerevisiae deletion strains, locus YKR001C, strain vps1, hits give low values",0.989
same,normalized growth,"S. cerevisiae deletion strains, locus YKR026C, strain gcn3, hits give low values",0.993
same,normalized growth,"S. cerevisiae deletion strains, locus YKR091W, strain srl3, hits give low values",0.987
same,normalized growth,"S. cerevisiae deletion strains, locus YLL001W, strain dnm1, hits give low values",0.947
same,normalized growth,"S. cerevisiae deletion strains, locus YLL026W, hits give low values",0.988
same,normalized growth,"S. cerevisiae deletion strains, locus YLL041C, strain sdh2, hits give low values",0.995
same,normalized growth,"S. cerevisiae deletion strains, locus YLR027C, strain aat2, hits give low values",0.978
same,normalized growth,"S. cerevisiae deletion strains, locus YLR039C, strain RIC1, hits give low values",0.913
same,normalized growth,"S. cerevisiae deletion strains, locus YLR058C, strain SHM2, hits give low values",0.98
same,normalized growth,"S. cerevisiae deletion strains, locus YLR102C, strain apc9, hits give low values",0.989
same,normalized growth,"S. cerevisiae deletion strains, locus YLR113W, strain HOG1, hits give low values",0.887
same,normalized growth,"S. cerevisiae deletion strains, locus YLR221C, strain rsa3, hits give low values",0.986
same,normalized growth,"S. cerevisiae deletion strains, locus YLR258W, strain gsy2, hits give low values",0.971
same,normalized growth,"S. cerevisiae deletion strains, locus YLR262C, strain YPT6 (second series), hits give low values",0.81 (active)
same,normalized growth,"S. cerevisiae deletion strains, locus YLR268W, strain sec22, hits give low values",0.949
same,normalized growth,"S. cerevisiae deletion strains, locus YLR320W, strain mms22, hits give low values",0.966
same,normalized growth,"S. cerevisiae deletion strains, locus YLR330W, strain CHS5, hits give low values",0.982
same,normalized growth,"S. cerevisiae deletion strains, locus YLR342W, strain FKS1, hits give low values",0.983
same,normalized growth,"S. cerevisiae deletion strains, locus YLR357W, strain rsc2, hits give low values",1.08
same,normalized growth,"S. cerevisiae deletion strains, locus YLR370C, strain arc18, hits give low values",0.984
same,normalized growth,"S. cerevisiae deletion strains, locus YLR371W, strain rom2, hits give low values",1.01
same,normalized growth,"S. cerevisiae deletion strains, locus YLR384C, strain iki3, hits give low values",0.991
same,normalized growth,"S. cerevisiae deletion strains, locus YLR418C, strain cdc73, hits give low values",0.966
same,normalized growth,"S. cerevisiae deletion strains, locus YML016C, strain PPZ1, hits give low values",0.992
same,normalized growth,"S. cerevisiae deletion strains, locus YML032C, strain rad52, hits give low values",0.971
same,normalized growth,"S. cerevisiae deletion strains, locus YML120C, strain ndi1, hits give low values",0.966
same,normalized growth,"S. cerevisiae deletion strains, locus YML124C, strain tub3, hits give low values",0.985
same,normalized growth,"S. cerevisiae deletion strains, locus YMR058W, strain fet3, hits give low values",1.01
same,normalized growth,"S. cerevisiae deletion strains, locus YMR078C, strain ctf18, hits give low values",0.981
same,normalized growth,"S. cerevisiae deletion strains, locus YMR125W, strain sto1, hits give low values",1.02
same,normalized growth,"S. cerevisiae deletion strains, locus YMR129W, hits give low values",0.982
same,normalized growth,"S. cerevisiae deletion strains, locus YMR205C, strain PFK2, hits give low values",0.949
same,normalized growth,"S. cerevisiae deletion strains, locus YMR223W, strain ubp8, hits give low values",0.964
same,normalized growth,"S. cerevisiae deletion strains, locus YMR231W, strain pep5, hits give low values",0.994
same,normalized growth,"S. cerevisiae deletion strains, locus YMR307W, strain GAS1, hits give low values",0.993
same,normalized growth,"S. cerevisiae deletion strains, locus YNL067W, strain RPL9B, hits give low values",1.02
same,normalized growth,"S. cerevisiae deletion strains, locus YNL071W, strain lat1, hits give low values",0.876 (active)
same,normalized growth,"S. cerevisiae deletion strains, locus YNL128W, strain TEP1, hits give low values",0.962
same,normalized growth,"S. cerevisiae deletion strains, locus YNL183C, strain NPR1, hits give low values",0.911
same,normalized growth,"S. cerevisiae deletion strains, locus YNL209W, strain ssb2, hits give low values",0.984
same,normalized growth,"S. cerevisiae deletion strains, locus YNL233W, strain BNI4, hits give low values",1.01
same,normalized growth,"S. cerevisiae deletion strains, locus YNL248C, strain rpa49, hits give low values",1.03
same,normalized growth,"S. cerevisiae deletion strains, locus YNL250W, strain rad50, hits give low values",0.952
same,normalized growth,"S. cerevisiae deletion strains, locus YNL271C, strain bni1, hits give low values",0.986
same,normalized growth,"S. cerevisiae deletion strains, locus YNL298W, strain CLA4, hits give low values",0.983
same,normalized growth,"S. cerevisiae deletion strains, locus YNL307C, strain MCK1, hits give low values",0.986
same,normalized growth,"S. cerevisiae deletion strains, locus YNL322C, strain KRE1 (second series), hits give low values",0.975
same,normalized growth,"S. cerevisiae deletion strains, locus YNL322C, strain KRE1, hits give low values",0.984
same,normalized growth,"S. cerevisiae deletion strains, locus YNR049C, strain mso1, hits give low values",0.998
same,normalized growth,"S. cerevisiae deletion strains, locus YNR052C, strain pop2, hits give low values",1
same,normalized growth,"S. cerevisiae deletion strains, locus YOL012C, strain htz1",1.19
same,normalized growth,"S. cerevisiae deletion strains, locus YOL147C, strain pex11, hits give low values",0.982
same,normalized growth,"S. cerevisiae deletion strains, locus YOR001W, strain rrp6, hits give low values",0.989
same,normalized growth,"S. cerevisiae deletion strains, locus YOR061W, strain CKA2, hits give low values",0.966
same,normalized growth,"S. cerevisiae deletion strains, locus YOR069W, strain VPS5, hits give low values",0.989
same,normalized growth,"S. cerevisiae deletion strains, locus YOR070C, strain gyp1, hits give low values",0.975
same,normalized growth,"S. cerevisiae deletion strains, locus YOR080W, strain dia2, hits give low values",0.993
same,normalized growth,"S. cerevisiae deletion strains, locus YOR083W, strain WHI5, hits give low values",0.964
same,normalized growth,"S. cerevisiae deletion strains, locus YOR106W, strain vam3, hits give low values",0.997
same,normalized growth,"S. cerevisiae deletion strains, locus YOR136W, strain idh2, hits give low values",0.968
same,normalized growth,"S. cerevisiae deletion strains, locus YOR144C, strain elg1, hits give low values",0.985
same,normalized growth,"S. cerevisiae deletion strains, locus YOR184W, strain ser1, hits give low values",0.933
same,normalized growth,"S. cerevisiae deletion strains, locus YOR231W, strain MKK1, hits give low values",0.911
same,normalized growth,"S. cerevisiae deletion strains, locus YOR265W, strain rbl2, hits give low values",0.978
same,normalized growth,"S. cerevisiae deletion strains, locus YOR270C, strain vph1, hits give low values",0.959
same,normalized growth,"S. cerevisiae deletion strains, locus YOR290C, strain snf2, hits give low values",0.997
same,normalized growth,"S. cerevisiae deletion strains, locus YOR316C, strain cot1, hits give low values",0.989
same,normalized growth,"S. cerevisiae deletion strains, locus YPL051W, strain arl3, hits give low values",0.946
same,normalized growth,"S. cerevisiae deletion strains, locus YPL078C, strain atp4, hits give low values",0.957
same,normalized growth,"S. cerevisiae deletion strains, locus YPL106C, strain sse1, hits give low values",1
same,normalized growth,"S. cerevisiae deletion strains, locus YPL240C, strain hsp82, hits give low values",0.987
same,normalized growth,"S. cerevisiae deletion strains, locus YPL256C, strain CLN2, hits give low values",0.915
same,normalized growth,"S. cerevisiae deletion strains, locus YPR119W, strain clb2, hits give low values",0.985
same,normalized growth,"S. cerevisiae deletion strains, locus YPR141C, strain kar3, hits give low values",0.97
same,normalized growth,"S. cerevisiae deletion strains, locus YPR163C, strain tif3, hits give low values",0.99
same,normalized growth,"S. cerevisiae deletion strains, locus YPR167C, strain met16, hits give low values",0.987
same,normalized growth,"S. cerevisiae deletion strains, strain wtn01, hits give low values",0.964
same,normalized growth,"S. cerevisiae strains, strain wild type, hits give low values",0.969
